# Rows were chosen to be rich in hits. Some 4.1% of all compounds tested hit in one or more screens of this group.
# DAX1 inh-1: DAX1 (NR0B1) inhibitors, primary screen, cell-based, HEK293, Gal4-DAX1, luciferase luminescence; Nuclear receptor subfamily 0 group B member 1 (Homo sapiens), P51843; HEK293 Gal4-DAX1 luciferase reporter; inhibition, % at 6.75 µM; 340,000 compounds, 0.99% hits; AID 504766, 2011;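 active means inhibition above the mean over all tested compounds plus 3 SD, cut at about 4.2% in these data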;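 further: 0% = DAX1-transfected cells with DMSO and 100% = empty-vector control cells with DMSO; inhibition shows as a rise in luminescence from relieved DAX1 repression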
# Target sequence (P51843 207-470 limits assumed): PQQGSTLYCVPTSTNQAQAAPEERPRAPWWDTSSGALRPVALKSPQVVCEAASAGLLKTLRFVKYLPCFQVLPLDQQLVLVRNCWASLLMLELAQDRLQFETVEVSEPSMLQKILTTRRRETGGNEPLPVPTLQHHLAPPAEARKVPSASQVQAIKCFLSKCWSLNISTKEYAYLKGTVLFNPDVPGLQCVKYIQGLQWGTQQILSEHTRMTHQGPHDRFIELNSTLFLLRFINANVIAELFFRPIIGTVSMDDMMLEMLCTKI
# hgDAF-12 ag: H. glycines DAF-12 receptor agonists, primary screen, cell-based, luminescence, HEK293, GAL4 fusion, UAS-luciferase; AID 687014, 2013; activation, % at 6.8 µM; 370,000 compounds, 1.8% hits; HEK293 GAL4-hgDAF12 UAS-luciferase reporter, agonist luminescence; normalized to butyrate control;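 active means activation above a cutoff set at the mean of all screened compounds plus 3 SD, cut at about 10% in these data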;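 further: 0% = DMSO wells and 100% = sodium butyrate wells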
# hcDAF-12 act: H. contortus DAF-12 nuclear receptor activators, primary screen, cell-based, luminescence, HEK293, lit1-tk-luc reporter. HEK293 hcDAF-12 lit1-tk-luc reporter; 0% DMSO, 100% Δ7-dafachronic acid. activation, % at 6.8 µM. 370,000 compounds, 1.4% hits;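 active means activation above the mean of all tested compounds plus 3 SD, cut at about 5.5% in these data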;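 further: 100% = response to 3 µM Δ7-dafachronic acid high control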
# DAX1 inh-2: DAX1 (NR0B1) inhibitors on StAR promoter, primary screen, cell-based, luminescence, SF-1 (NR5A1), full-length DAX-1 | HEK293T StAR-luciferase reporter, SF-1/DAX-1 repression relief | inhibition, % at 6.8 µM | 370,000 compounds, 1.1% hits;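 active means inhibition above the mean over all tested compounds plus 3 SD, cut at about 3.6% in these data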;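 further: 0% = DAX-1 cells with DMSO and 100% = cells lacking DAX-1 with DMSO; higher inhibition means more luminescence from relief of DAX-1 repression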
# ssDAF-12 act: S. stercoralis DAF-12 nuclear receptor activators, primary screen, cell-based, luminescence, HEK293, GRIP1 co-expression, lit1-tk-luc | 370,000 compounds, 1% hits | AID 652126, 2013 | Nuclear hormone receptor DAF-12 (Strongyloides stercoralis) | HEK293 ssDAF-12/GRIP1 lit1-tk-luc reporter; % of 3 µM dafachronic acid response | activation, % at 6.8 µM;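 active means activation above the mean over all tested compounds plus 3 SD, cut at about 0.9% in these data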;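 further: 0% = DMSO-only wells and 100% = 3 µM delta7-dafachronic acid wells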
# Starred values were filed as active, the others as inactive; nt = no result shown.
SMILES,DAX1 inh-1,hgDAF-12 ag,hcDAF-12 act,DAX1 inh-2,ssDAF-12 act
S=C(c1ccc(-c2ccccc2Cl)o1)N1CCCCC1,1,12*,3,3,1
COc1cccc(C(=O)OCC(=O)c2c[nH]c3ccccc23)c1O,1,4,5,0,1.9*
O=C(NC(=S)Nc1cccnc1)c1cc2ccccc2o1,1,11*,2,2,0
Cc1ccc(S(=O)(=O)NCC(=O)Nc2cccc([N+](=O)[O-])c2)cc1,0,1,5,-1,1.7*
COc1ccc(C2CC(C)(c3ccc(OC)cc3)Nc3ccccc3N2)cc1 (stereo unspecified),1,12*,5.7*,2,-1
CC(C)(CCl)C(=O)Nc1ccc(C(F)(F)F)cc1,-1,3,-1,0,1.1*
CCN(CC)S(=O)(=O)c1ccc2c(c1)N(CC(=O)NCCN1CCOCC1)C(=O)CO2,1,0,2,0,-2
CCn1c(C)nc2cc(NC(=O)Nc3cccc(C(C)=O)c3)ccc21,1,12*,1,0,0
O=S(=O)(c1cccs1)N1CN(Cc2ccco2)c2nc3ccccc3nc21,3,2,0,-1,0.9*
CN(C)c1ccc2c(c1)C(=NO)c1ccccc1-2,4.4*,nt,nt,nt,nt
CCCCN1CCC(COC(=O)c2cc(Cl)c(N)c3c2OCCO3)CC1,2,4,-2,4.5*,-1
C/C(=N\Nc1nccnc1Cl)c1c(F)c(F)c(F)c(F)c1F,-1,0,1,1,-2
NC(=S)c1ccc(OCCCc2ccccc2)cc1,3,12*,2,1,-1
CCCCNC(=O)Nc1ncn[nH]1,0,2,-2,0,-1
CCOc1ccc(NC(=O)C(c2ccccn2)N(C(=O)CCl)c2ccc(OC)cc2)cc1 (stereo unspecified),1,11*,10*,0,2.4*
CC(/C=N/NC(=O)CSc1nc2ccccc2n1C)=C\c1ccco1,1,0,6.0*,0,0
Cc1cc(Br)cn2c(Cc3cccc(F)c3)c(-c3ccc(Cl)cc3)nc12,nt,2,0,-1,-1
CC(C)CNC(=S)NC(=O)c1ccc(Cl)cc1Cl,-1,5,1,0,-1
CC(N=Cc1c(O)c2ccccc2oc1=O)C(=O)O (stereo unspecified),0,11*,0,0,-1
Cc1c(Cl)cccc1N=c1c([N+](=O)[O-])nn(-c2ccccc2)n1O,0,2,5.6*,0,0
COc1ccc(CC(=O)Nc2ccc(/C(C)=N\NC(=O)c3ccc(Br)o3)cc2)cc1,1,12*,6.2*,3,0
COc1ccc(NC(=O)OCCN2CCCC23CCC(c2ccccc2)CC3)cc1 (stereo unspecified),nt,1,-1,nt,-2
Cc1nc(NC(=S)NC(=O)COc2ccccc2Cl)ccc1Br,0,-3,-2,-1,0.9*
COC(=O)C1=C(C)N(Cc2cccc(C(F)(F)F)c2)C(=NCc2ccc3c(c2)OCO3)NC1CCc1ccccc1 (stereo unspecified),nt,-1,0,1,-1
O=C(O)Cc1sc(Nc2ccc(Cl)cc2)nc1-c1cccs1,nt,9,5.8*,2,0
SMILES,DAX1 inh-1,hgDAF-12 ag,hcDAF-12 act,DAX1 inh-2,ssDAF-12 act
Cc1cc(C)c2cc3c(N)c(C(=O)N4CCOCC4)sc3nc2c1,0,-3,-2,0,-1
CCOC(=O)CC[C@@]1(C(=O)OCC)C[C@@H](CC(=O)NCCCN2CCCC2=O)C(=O)N2CCCC=C21,nt,-1,-1,2,-1
CN(CCO)c1cccc2c1S(=O)(=O)N(Cc1cn(Cc3ccc(Cl)cc3)nn1)Cc1ccccc1O2,nt,-1,-1,-2,-1
COc1ccc(C(=O)NC(=S)N2CCCc3ccccc32)cc1OC,0,-4,0,0,-1
Cc1cc(C)cc(OCC(O)CN2CC(C)OC(C)C2)c1 (stereo unspecified),6.5*,-1,-1,1,0
CC1(C(=O)NCc2ccccc2)CSCC(=O)N1CCc1c[nH]c2ccccc12 (stereo unspecified),nt,1,1,0,-1
Cc1ccn(CCC(=O)NC2CC(C)(C)Cc3c2cnn3-c2ccccc2C)n1 (stereo unspecified),1,2,3,3.8*,-1

# From PubChem
